Source: PubChem BioAssay (EPA / NIEHS)
Results filed as inconclusive are left out. The source made the active and inactive calls. How the source made its calls: active means hit-call score of the fitted dose curve at least 0.9, where 1 is the maximum; inconclusive means response in the unintended direction; inactive means score below 0.9.

Tests used:
[1] = target: Cellular tumor antigen p53 (Homo sapiens) (UniProt P04637); assay: TOX21_p53_BLA_p2_ratio: Tox21 HCT-116 p53 Agonism Beta-lactamase Assay, Ratio, Phase 2 (AID 2283592)
Cellular tumor antigen p53 (Homo sapiens), sequence (P04637 whole entry, looked up): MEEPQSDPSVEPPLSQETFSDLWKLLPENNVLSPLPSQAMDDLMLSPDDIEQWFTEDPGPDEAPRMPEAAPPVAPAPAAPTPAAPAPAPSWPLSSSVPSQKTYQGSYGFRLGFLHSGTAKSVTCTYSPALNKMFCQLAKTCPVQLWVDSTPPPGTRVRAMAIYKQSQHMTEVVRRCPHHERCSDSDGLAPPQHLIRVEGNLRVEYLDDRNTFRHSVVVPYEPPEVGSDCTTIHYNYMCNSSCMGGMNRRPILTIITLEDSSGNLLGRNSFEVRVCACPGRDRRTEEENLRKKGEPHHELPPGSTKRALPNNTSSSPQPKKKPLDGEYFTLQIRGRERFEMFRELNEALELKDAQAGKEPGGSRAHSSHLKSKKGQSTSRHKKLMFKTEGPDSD
Summary of the method: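 In this cell-based reporter format, HCT116 cells were dosed with chemicals delivered from DMSO by 217-fold dilution and incubated 16 h at 37C. Emission at 460 and 530 nm after 2 h CCF4-AM loading provided the ratio, fitted upward versus DMSO.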

[2] = TOX21_p53_BLA_p3_viability: Viability Assessment in the Tox21 HCT-116 p53 Agonism Beta-lactamase Assay, Phase 3 (AID 2283593);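 further: cells exposed to compound for 16 h before reading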
Summary of the method: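 HCT116 cells, 4000/well, dosed 5 h after plating by pin transfer (217-fold dilution from DMSO stock) and incubated 16 h at 37C, 5% CO2. Viability read as ATP luminescence with CellTiter-Glo after 30 min at room temperature.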

[3] = target: Cellular tumor antigen p53 (Homo sapiens) (UniProt P04637); assay: TOX21_p53_BLA_p3_ratio: Tox21 HCT-116 p53 Agonism Beta-lactamase Assay, Ratio, Phase 3 (AID 2283596)
Summary of the method: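 HCT116 p53-bla cells (4000/well) given compound in DMSO (217-fold dilution) after 5 h, incubated 16 h at 37C. CCF4-AM substrate 2 h at room temperature; 460/530 nm emission ratio, gain fitted against DMSO.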

[4] = TOX21_p53_BLA_p4_viability: Viability Assessment in the Tox21 HCT-116 p53 Agonism Beta-lactamase Assay, Phase 4 (AID 2283597);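 further: hits lower the luminescence signal meaning cytotoxicity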
Summary of the method: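 We seeded HCT116 p53 reporter cells at 4000/well and waited 5 h. We then added compounds in DMSO at a 217-fold dilution and incubated for 16 h. Viability was read as CellTiter-Glo luminescence after 30 min at RT.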

[5] = target: Cellular tumor antigen p53 (Homo sapiens) (UniProt P04637); assay: TOX21_p53_BLA_p5_ratio: Tox21 HCT-116 p53 Agonism Beta-lactamase Assay, Ratio, Phase 5 (AID 2283599)
Summary of the method: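 HCT-116 p53-bla cells (4000/well) plated 5 h, dosed with compound (217-fold DMSO dilution) for 16 h at 37 C; CCF4-AM substrate 2 h at room temperature. Activity is the 460/530 nm emission ratio (405 nm excitation), fitted in gain-of-signal direction versus DMSO.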

[6] = target: Cellular tumor antigen p53 (Homo sapiens) (UniProt P04637); assay: TOX21_p53_BLA_p4_ratio: Tox21 HCT-116 p53 Agonism Beta-lactamase Assay, Ratio, Phase 4 (AID 2283601)
Summary of the method: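 HCT-116 p53 beta-lactamase reporter cells (4000/well) preincubated 5 h, then compound (217-fold dilution of DMSO stock) for 16 h at 37C. CCF4-AM substrate added 2 h at room temperature; 460/530 nm emission ratio fitted upward versus DMSO.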

[7] = TOX21_p53_BLA_p5_viability: Viability Assessment in the Tox21 HCT-116 p53 Agonism Beta-lactamase Assay, Phase 5 (AID 2283600)
Summary of the method: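 Compounds, pinned from DMSO at 217-fold dilution, were left on the cells for 16 h. The viability endpoint was ATP content measured by CellTiter-Glo luminescence, where falling signal reflects cytotoxicity.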

Measured: outcome

COc1ccccc1N=Nc1c(S(=O)(=O)O)cc2cc(S(=O)(=O)O)cc(NC(C)=O)c2c1O
not listed: [7]
inactive: all other assays above

O=C(O)c1cc(C(=O)O)cc([N+](=O)[O-])c1
inactive: [6]

Cc1cc(CCC(=O)OCCOCCOCCOC(=O)CCc2cc(C)c(O)c(C(C)(C)C)c2)cc(C(C)(C)C)c1O
inactive: [1] | [2] | [7] | [6]

CC(C)CCCCCCc1ccc(OCCOCCO)cc1
not listed: [1]
inactive: all other assays above

CCCCCCCCN1CCCC1=O
inactive: [3] | [5] | [7] | [6]

CC(=O)NCCO
inactive: [1] | [3] | [4] | [7]

O=C(O)c1cccnc1C(=O)O
inactive: [3] | [5] | [7]

CCCCCCCC(=O)OCCCCCC
not listed: [3] | [4]
inactive: all other assays above
